Laboratory results from PubChem BioAssay (Tox21).
Inconclusive results are not listed. Calls of active or inactive are those of the source. Unless noted, calls follow the shape of the dose curve; as a rule, active = well fitted curve in the direction sought with a large enough effect in the repeat runs; inconclusive = weak or mixed curves; inactive = no such curve, though single readings can be large; an effect the other way counts as inactive or inconclusive.

Key:
[1] = qHTS assay to identify small molecule antagonists of the estrogen related receptor (ERR) signaling pathway from Tox21 library - cell viability counter screen (AID 1224834); also: nearly all actives have a fitted effect of over 30% in size
How it was run: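 Cytotoxicity of test substances is gauged in the same ERR cells used for the antagonist screen, after 17.5 h of compound treatment at 37 C, by CellTiter-Fluor fluorescence measured after 30 min.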

[2] = qHTS assay to identify small molecule agonists of the constitutive androstane receptor (CAR) signaling pathway - cell viability counter screen (AID 1224836); also: nearly all actives have a fitted effect of over 45% in size
How it was run: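 23 h treatment, 37 C, 5% CO2. Cell line: HepG2 stably expressing hCAR with a CYP2B6-2.2kb construct. Co-treatment: PK11195, 0.75 uM final. Read-out: CellTiter-Fluor fluorescence intensity.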

[3] = qHTS assay to identify small molecule antagonists of the constitutive androstane receptor (CAR) signaling pathway - cell viability counter screen (AID 1224837); also: nearly all actives have a fitted effect of over 45% in size
How it was run: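 Multiplexed cytotoxicity read-out for the CAR antagonist screen: double-stable HepG2-CYP2B6-hCAR cells co-treated with 50 nM CITCO (final) and compound over 15 concentrations, incubated 23 hr, then assessed by CellTiter-Fluor fluorescence.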

[4] = target: Nuclear receptor subfamily 1 group I member 3 (Homo sapiens) (UniProt Q14994); experiment: qHTS assay to identify small molecule antagonists of the constitutive androstane receptor (CAR) signaling pathway (AID 1224838); also: nearly all actives have a fitted effect of over 40% in size
How it was run: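 Compounds were titrated across 15 concentrations onto HepG2 cells double-stably expressing hCAR and a CYP2B6-2.2kb reporter, together with 50 nM CITCO (final). After 24 h at 37 C, luciferase activity was measured by luminescence.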

[5] = target: Nuclear receptor subfamily 1 group I member 3 (Homo sapiens) (UniProt Q14994); experiment: qHTS assay to identify small molecule agonists of the constitutive androstane receptor (CAR) signaling pathway (AID 1224839);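 also: HepG2 cells stably carrying human CAR and a CYP2B6 luciferase reporter; nearly all actives have a fitted effect of over 15% in size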
How it was run: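 Compounds tested at 15 concentrations on HepG2 cells stably harbouring hCAR and CYP2B6-2.2kb reporter constructs, co-treated with PK11195 (0.75 uM final), 24 h at 37 C; luminescent reporter signal quantified.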

[6] = qHTS assay to identify small molecule antagonists of the estrogen related receptor signaling pathway with the pleiotropic PPARgamma coactivator (PGC) from Tox21 10K library - cell viability counter screen (AID 1224840; active = well fitted cell-killing curve with a large enough effect in the repeat runs, not every such curve was filed as active; also: nearly all actives have a fitted effect of over 40% in size)
How it was run: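 Step one, plate 2,000 PGC/ERR cells per well; step two, incubate 6 h at 37 C/5% CO2; step three, pin-transfer compounds; step four, incubate 17.5 h; step five, add CellTiter-Fluor and read fluorescence after 30 min.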

[7] = target: Thyrotropin receptor (Homo sapiens) (UniProt P16473); experiment: qHTS assay to identify small molecule agonists of the thyroid stimulating hormone receptor (TSHR) signaling pathway (AID 1224843; calls by dose curve; also: nearly all actives have a fitted effect of over 45% in size)
How it was run: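 Steps: seed 800 TSHR-HEK293 cells per well; add test compound and hold 30 min at ambient temperature; dispense cAMP-d2 then anti-cAMP cryptate; incubate 1 h at ambient; measure fluorescence intensity.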

[8] = qHTS assay to identify small molecule agonists of the hypoxia (HIF-1) signaling pathway - cell viability counter screen (AID 1224844; calls by dose curve; also: nearly all actives have a fitted effect of over 50% in size)
How it was run: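 Tox21 10K compounds were added to HRE-bla ME-180 cells (0.5% dialyzed FBS) and incubated 17 hrs at 37C; ATP-based CellTiter-Glo luminescence then reported cell viability in the same wells.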

[9] = qHTS assay to identify small molecule agonists of H2AX (AID 1224845; active = well fitted activation curve with a large enough effect in the signal ratio in the repeat runs, not every such curve was filed as active; the % refers to the signal ratio)
How it was run: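 Wild-type CHO-K1 cells, plated overnight, exposed 3hr at 37C to 15 concentrations (0.76% DMSO final). Lysed, then HTRF anti-pH2AX (S139) cryptate and anti-H2AX-d2 antibodies, 24 hr room temperature; 665/620 nm emission read.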

[10] = qHTS assay to identify small molecule agonists of H2AX - cell viability counter screen (AID 1224847; calls by dose curve; also: top concentration of the series differs between compounds; nearly all actives have a fitted effect of over 30% in size)
How it was run: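 Compounds tested at 15 concentrations were incubated 3 hr at 37C with wild-type CHO-K1 cells; cellular ATP-based luminescence (CellTiter-Glo) indicated viability.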

[11] = qHTS RealTime-Glo MT Cell Viability Assay in HepG2 cells - 24 hour (AID 1224867); also: nearly all actives have a fitted effect of over 50% in size
How it was run: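 Viability was tracked continuously by NanoLuc luminescence from prosubstrate reduced by living HepG2 cells, at successive time points over 40 h of compound exposure. Cells with reagent were preincubated 5 h at 37 °C before compound addition.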

[12] = qHTS RealTime-Glo MT Cell Viability Assay in HEK293 cells - 32 hour (AID 1224868); also: top concentration of the series differs between compounds; nearly all actives have a fitted effect of over 50% in size
How it was run: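 Viability tracked continuously by luminescence as live cells reduce a prosubstrate for NanoLuc; HEK293 cells preincubated 5 h, compound-treated at 37 C, and read at 0, 8, 16, 24, 32 and 40 h.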

[13] = A CellTox Green Cytotoxicity Assay to monitor cytotoxicity in HEK293 cells - 0 hour (AID 1224869); also: nearly all actives have a fitted effect of over 50% in size
How it was run: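 Cytotoxicity was tracked continuously in HEK293 cells by a DNA-binding dye excluded from viable cells. Compounds were transferred in DMSO 5 h after seeding; fluorescence was recorded at intervals up to 40 h.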

[14] = target: Luciferin 4-monooxygenase (Photinus pyralis) (UniProt P08659); experiment: qHTS assay to identify small molecule inhibitors of firefly luciferase (AID 1224835); also: nearly all actives have a fitted effect of over 25% in size
How it was run: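 Biochemical qHTS: compounds run as interplate titrations against purified firefly enzyme, with D-luciferin and ATP each at its KM concentration. Light output recorded by CCD imaging.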

[15] = qHTS assay to identify small molecule agonists of the hypoxia (HIF-1) signaling pathway (AID 1224846; active = well fitted activation curve with a large enough effect in the signal ratio in the repeat runs, not every such curve was filed as active; the % refers to the signal ratio)
How it was run: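 Steps: seed ME-180 HRE-bla cells (2,000/well, 0.5% dialyzed FBS); incubate 5 hrs at 37C; pin-transfer compounds or DMSO; incubate 17 hrs; add LiveBLAzer B/G substrate CCF4-AM; measure reporter activation by FRET.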

[16] = qHTS assay to identify small molecule antagonists of the estrogen related receptor (ERR) signaling pathway from Tox21 library (AID 1224848); also: nearly all actives have a fitted effect of over 50% in size
How it was run: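 Luminescent reporter read-out (ONE-Glo) from NTP's ERR cell line after 18 h treatment at 37 C with DMSO-dissolved Tox21 compounds; cells pre-plated 6 h beforehand at 2,000 per well.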

[17] = qHTS assay to identify small molecule agonists of the estrogen related receptor (ERR) signaling pathway from Tox21 library (AID 1224849; calls by dose curve; also: nearly all actives have a fitted effect of over 15% in size); details: ERR reporter cell line, ONE-Glo luciferase, 18 h; at 92.4 µM (top of the series) unless noted
How it was run: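 Agonist signal is luciferase luminescence from an ERR reporter cell line treated 18 h at 37 C with DMSO-dissolved compounds, read 30 min after ONE-Glo addition at room temperature.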
% is scaled to controls: 0 for no effect and ±100 for the full control effect.

Thyrotropin receptor (Homo sapiens), sequence (P16473 whole entry, looked up): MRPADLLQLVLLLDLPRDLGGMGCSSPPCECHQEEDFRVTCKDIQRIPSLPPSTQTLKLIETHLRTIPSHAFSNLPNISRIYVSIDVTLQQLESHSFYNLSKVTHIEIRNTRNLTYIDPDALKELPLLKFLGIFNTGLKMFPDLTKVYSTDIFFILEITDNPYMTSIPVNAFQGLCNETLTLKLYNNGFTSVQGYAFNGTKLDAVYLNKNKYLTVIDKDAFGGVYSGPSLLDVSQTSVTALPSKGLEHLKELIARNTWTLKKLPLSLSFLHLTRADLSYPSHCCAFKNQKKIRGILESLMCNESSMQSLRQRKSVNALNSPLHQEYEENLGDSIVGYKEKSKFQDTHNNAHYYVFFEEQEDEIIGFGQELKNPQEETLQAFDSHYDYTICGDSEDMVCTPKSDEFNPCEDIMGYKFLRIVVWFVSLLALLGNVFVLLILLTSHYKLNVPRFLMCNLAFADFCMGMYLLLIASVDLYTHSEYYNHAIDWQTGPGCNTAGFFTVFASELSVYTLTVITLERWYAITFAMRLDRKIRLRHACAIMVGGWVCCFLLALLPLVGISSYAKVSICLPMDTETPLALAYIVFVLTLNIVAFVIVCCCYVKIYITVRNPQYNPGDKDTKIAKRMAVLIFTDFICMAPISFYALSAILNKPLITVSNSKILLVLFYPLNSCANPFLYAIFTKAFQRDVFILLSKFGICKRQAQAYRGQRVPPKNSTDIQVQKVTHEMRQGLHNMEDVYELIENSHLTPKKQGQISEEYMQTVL
Nuclear receptor subfamily 1 group I member 3 (Homo sapiens), sequence (Q14994 whole entry, looked up): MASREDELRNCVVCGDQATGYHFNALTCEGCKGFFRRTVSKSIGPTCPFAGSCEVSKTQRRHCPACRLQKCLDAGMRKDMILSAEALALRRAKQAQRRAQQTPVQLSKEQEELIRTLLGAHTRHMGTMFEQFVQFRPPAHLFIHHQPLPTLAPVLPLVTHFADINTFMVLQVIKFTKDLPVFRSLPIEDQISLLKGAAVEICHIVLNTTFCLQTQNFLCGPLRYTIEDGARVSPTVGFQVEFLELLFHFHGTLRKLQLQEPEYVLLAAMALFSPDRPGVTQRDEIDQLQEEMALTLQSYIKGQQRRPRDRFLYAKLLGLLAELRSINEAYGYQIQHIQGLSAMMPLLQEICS
Luciferin 4-monooxygenase (Photinus pyralis), sequence (P08659 whole entry, looked up): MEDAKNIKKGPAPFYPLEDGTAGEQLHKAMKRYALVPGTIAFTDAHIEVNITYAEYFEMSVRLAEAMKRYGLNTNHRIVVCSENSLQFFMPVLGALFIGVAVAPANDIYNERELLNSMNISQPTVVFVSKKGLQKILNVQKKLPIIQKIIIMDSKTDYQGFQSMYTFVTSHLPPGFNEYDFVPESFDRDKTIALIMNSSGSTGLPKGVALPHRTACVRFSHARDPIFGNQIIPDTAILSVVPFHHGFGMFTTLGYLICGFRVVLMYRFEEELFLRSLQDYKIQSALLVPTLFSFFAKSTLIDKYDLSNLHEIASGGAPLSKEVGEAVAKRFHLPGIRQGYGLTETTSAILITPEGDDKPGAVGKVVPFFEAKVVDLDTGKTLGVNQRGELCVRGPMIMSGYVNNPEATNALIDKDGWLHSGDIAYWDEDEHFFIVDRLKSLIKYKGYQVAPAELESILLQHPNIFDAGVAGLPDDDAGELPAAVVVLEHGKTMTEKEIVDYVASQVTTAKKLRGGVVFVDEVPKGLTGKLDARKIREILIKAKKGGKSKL

C=C(C)[C@H]1CN[C@H](C(=O)O)[C@H]1CC(=O)O
inactive: Potency [1] | Potency [2] | Potency [3] | Potency [4] | Potency [5] | Potency [6] | Potency [7] | Potency [8] | outcome [9] | Potency [10] | Potency [11] | Potency [12] | outcome [13]

NC1(c2ccccc2)CCCCC1
inactive: Potency [14] | Potency [5] | Potency [6] | Potency [7] | Potency [8] | outcome [9] | outcome [15] | Potency [10] | Potency [11] | Potency [12] | outcome [13]

Cc1cccc2sc3nncn3c12
inactive: Potency [1] | Potency [3] | Potency [4] | Potency [6] | Potency [7] | Potency [8] | outcome [9] | outcome [15] | Potency [10] | Potency [11] | Potency [12] | outcome [13]

O=C(NC(=O)c1c(F)cccc1F)Nc1cc(Cl)c(F)c(Cl)c1F
inactive: Potency [1] | Potency [3] | Potency [4] | Potency [5] | Potency [6] | Potency [7] | Potency [8] | outcome [9] | outcome [15] | Potency [10] | Potency [11] | Potency [12] | outcome [13]

O=[N+]([O-])c1cccc(CCl)c1
inactive: Potency [1] | Potency [2] | Potency [3] | Potency [4] | Potency [6] | Potency [7] | Potency [8] | outcome [9] | Potency [10] | Potency [16] | activity change, positive = activation [17] -0.166% | Potency [11] | outcome [13]

CCOC(=O)NC(C)(C)Cc1ccc(Cl)cc1
inactive: Potency [1] | Potency [2] | Potency [3] | Potency [4] | Potency [6] | Potency [7] | Potency [8] | outcome [9] | Potency [10] | Potency [11] | Potency [12] | outcome [13]

CN(C)CCc1c[nH]c2cccc(OP(=O)(O)O)c12
inactive: Potency [1] | Potency [3] | Potency [6] | Potency [8] | outcome [9] | Potency [10] | Potency [11] | Potency [12] | outcome [13]

CCCC(C)C1(CC)C(=O)N=C(S)NC1=O (centres undefined)
inactive: Potency [1] | Potency [2] | Potency [3] | Potency [4] | Potency [5] | Potency [6] | Potency [8] | outcome [9] | outcome [15] | Potency [10] | Potency [11] | Potency [12] | outcome [13]

Clc1ccc(C(Cl)(Cl)Cl)cn1
inactive: Potency [1] | Potency [2] | Potency [3] | Potency [6] | Potency [7] | outcome [9] | outcome [15] | Potency [11] | Potency [12] | outcome [13]

CON(C)C(=O)Nc1ccc(Br)cc1
inactive: Potency [14] | Potency [2] | Potency [3] | Potency [4] | Potency [6] | Potency [7] | Potency [8] | outcome [9] | outcome [15] | Potency [10] | Potency [11] | Potency [12] | outcome [13]
